Activity calls are given as the source filed them.
Assays:
[1] = E. coli DRC41 culture turbidity changes, primary screen, E. coli filamentation inducer project, strain DRC41, OD650, 48 h (AID 1152);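 further: E. coli MC1000 strain DRC41 lacking acrAB efflux pump and sulA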; details: E. coli DRC41 (acrAB sulA), higher = more signal, called active from +8 up or from −8 down
[2] = small-molecule binders of probe aLefty1, primary screen, biochemical, small-molecule microarray, 635/667 nm fluorescence (AID 1153); details: higher = more signal;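 further: score merges spot fluorescence with signal-to-noise ratio from the scanned slide images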
[3] = PSAC antagonists in infected red cells, primary screen, cell-based, P. falciparum Indochina, OD700, 1 h (AID 1154); details: P. falciparum Indochina infected RBC osmotic lysis, higher = more signal, called active from +8 up or from −8 down
[4] = PSAC antagonists in infected red cells, primary screen, cell-based, P. falciparum Indochina, OD700, 2 h (AID 1155);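 further: lysis reports solute entry through the parasite surface anion channel PSAC; channel blockers reduce lysis of infected cells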; details: P. falciparum Indochina infected erythrocytes, osmotic lysis OD700; higher = more signal, called active from +8 up or from −8 down
[5] = osmotic lysis modulators in infected erythrocytes, primary screen, PSAC antagonist project, cell-based, P. falciparum Indochina, OD700, 3 h (AID 1156); details: higher = more signal, called active from +8 up or from −8 down
[6] = PSAC antagonists in infected red cells, primary screen, cell-based, P. falciparum Indochina, OD700, 18 h (AID 1157); details: P. falciparum Indochina infected erythrocytes, osmotic lysis OD700, 18 h; higher = more signal, called active from +8 up or from −8 down
[7] = modulators of S6 phosphorylation in cells, primary screen, cell-based, A549, cytoblot, luminescence, serum-stimulated (AID 1158); details: A549 phospho-S6 cytoblot, 5 h, higher = more signal;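 further: serum-stimulated A549 lung adenocarcinoma cells; signal is phosphorylated S6 detected by cytoblot immunostaining with HRP secondary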
[8] = biological target: NADPH oxidase 2 (Homo sapiens) (UniProt P04839); assay: NOX2-dependent H2O2 signal modulators, primary screen, NOX inhibitor project, cell-based, HEK293-NOX2, PMA-stimulated, Amplex Red fluorescence (AID 1159); details: 45 min, higher = more signal, called active from +8 up or from −8 down; further: test concentration not given here
[9] = biological target: NADPH oxidase 4 (Homo sapiens) (UniProt Q9NPH5); assay: NOX4-dependent H2O2 signal modulators, primary screen, NOX inhibitor project, cell-based, HEK293-NOX4, tetracycline-induced, Amplex Red fluorescence (AID 1160); details: 45 min, higher = more signal, called active from +8 up or from −8 down
[10] = biological target: NADPH oxidase 5 (Homo sapiens) (UniProt Q96PH1); assay: NOX5-dependent H2O2 signal modulators, primary screen, NOX inhibitor project, cell-based, HEK293-NOX5, Amplex Red fluorescence (AID 1161); details: HEK293-NOX5, ionomycin, 45 min, higher = more signal
Chain of NADPH oxidase 5 (Homo sapiens) (Q96PH1 whole entry, looked up): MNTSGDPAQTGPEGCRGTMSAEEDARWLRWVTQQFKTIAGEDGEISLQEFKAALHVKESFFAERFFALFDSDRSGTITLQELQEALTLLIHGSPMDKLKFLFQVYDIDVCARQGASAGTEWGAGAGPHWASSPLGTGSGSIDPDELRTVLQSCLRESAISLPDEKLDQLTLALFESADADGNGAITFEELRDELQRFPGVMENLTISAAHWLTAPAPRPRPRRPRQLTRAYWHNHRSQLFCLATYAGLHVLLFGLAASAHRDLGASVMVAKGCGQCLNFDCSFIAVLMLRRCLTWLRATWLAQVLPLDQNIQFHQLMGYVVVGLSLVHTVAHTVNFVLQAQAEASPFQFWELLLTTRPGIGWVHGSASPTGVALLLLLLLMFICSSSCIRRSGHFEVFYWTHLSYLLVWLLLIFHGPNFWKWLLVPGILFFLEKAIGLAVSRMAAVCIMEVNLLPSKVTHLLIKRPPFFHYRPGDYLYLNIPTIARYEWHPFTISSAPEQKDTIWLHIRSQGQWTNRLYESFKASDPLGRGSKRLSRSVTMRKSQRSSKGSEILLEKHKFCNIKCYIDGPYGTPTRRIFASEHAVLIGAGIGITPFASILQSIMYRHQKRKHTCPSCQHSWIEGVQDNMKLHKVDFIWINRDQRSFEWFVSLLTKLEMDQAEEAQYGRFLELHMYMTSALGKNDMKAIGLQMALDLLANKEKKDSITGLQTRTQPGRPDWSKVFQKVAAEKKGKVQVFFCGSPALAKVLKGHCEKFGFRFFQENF

Chain of NADPH oxidase 2 (Homo sapiens) (P04839 whole entry, looked up): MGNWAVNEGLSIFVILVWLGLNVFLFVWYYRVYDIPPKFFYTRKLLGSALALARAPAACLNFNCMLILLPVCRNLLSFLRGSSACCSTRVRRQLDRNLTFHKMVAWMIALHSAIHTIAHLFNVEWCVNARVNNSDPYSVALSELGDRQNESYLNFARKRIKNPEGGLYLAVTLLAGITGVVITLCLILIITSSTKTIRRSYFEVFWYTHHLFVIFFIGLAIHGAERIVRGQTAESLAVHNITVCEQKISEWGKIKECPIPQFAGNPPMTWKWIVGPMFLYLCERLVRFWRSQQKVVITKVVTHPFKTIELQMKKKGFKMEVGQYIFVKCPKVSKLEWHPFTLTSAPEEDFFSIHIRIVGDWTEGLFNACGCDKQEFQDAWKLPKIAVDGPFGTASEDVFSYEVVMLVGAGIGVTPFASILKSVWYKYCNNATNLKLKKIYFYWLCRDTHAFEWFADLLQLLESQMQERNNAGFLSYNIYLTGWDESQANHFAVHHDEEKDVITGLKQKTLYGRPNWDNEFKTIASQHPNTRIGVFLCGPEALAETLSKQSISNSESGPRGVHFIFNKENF
Chain of NADPH oxidase 4 (Homo sapiens) (Q9NPH5 whole entry, looked up): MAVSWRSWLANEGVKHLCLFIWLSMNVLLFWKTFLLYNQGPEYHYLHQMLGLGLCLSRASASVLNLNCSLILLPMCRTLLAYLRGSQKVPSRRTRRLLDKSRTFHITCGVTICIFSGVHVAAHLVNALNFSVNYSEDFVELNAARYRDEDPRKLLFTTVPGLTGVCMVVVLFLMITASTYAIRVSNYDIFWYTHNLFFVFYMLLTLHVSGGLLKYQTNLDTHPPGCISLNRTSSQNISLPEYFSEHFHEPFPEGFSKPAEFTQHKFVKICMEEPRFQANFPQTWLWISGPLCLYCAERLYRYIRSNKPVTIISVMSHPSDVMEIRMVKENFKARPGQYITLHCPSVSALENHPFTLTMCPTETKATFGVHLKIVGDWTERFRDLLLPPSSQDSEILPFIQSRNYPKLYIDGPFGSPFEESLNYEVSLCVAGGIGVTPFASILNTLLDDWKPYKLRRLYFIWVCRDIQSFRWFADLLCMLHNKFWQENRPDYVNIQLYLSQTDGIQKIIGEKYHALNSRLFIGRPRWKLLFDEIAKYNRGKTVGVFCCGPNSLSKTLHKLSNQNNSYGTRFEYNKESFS

Row | Compound | z-score [1] | composite z-score [2] | z-score [3] | z-score [4] | z-score [5] | z-score [6] | z-score [7] | z-score [8] | z-score [9] | z-score [10]
1 | CCOC(=O)[C@H](Cc1ccccc1)NC(=O)CCC1CC(OC(=O)NCCc2ccc(F)cc2)CC2(CCCC(COC(=O)NCC(c3ccccc3)c3ccccc3)O2)O1 (stereo not given in full) | -0.455 (inactive) | -0.144 | 14.2 (active) | 4.68 (inactive) | -0.261 (inactive) | 0.688 (inactive) | -0.058 | 0.0978 (inactive) | -0.136 (inactive) | -0.234
2 | C=CC[C@@H]1C=C[C@H](ON=C2c3cc(OC)ccc3O[C@H](c3cccc(OC)c3)[C@H]2O)[C@@H](CO)O1 | 0.97 (inactive) | -0.0011 | 2.12 (inactive) | 0.637 (inactive) | 0.562 (inactive) | 0.49 (inactive) | -0.171 | -0.334 (inactive) | 0.593 (inactive) | 0.021
3 | C[C@@H]1C=CCC(=O)OC[C@H](C)C(=O)N[C@@H](C)C(=O)OC1 | 0.811 (inactive) | -0.0104 | 0.378 (inactive) | 0.371 (inactive) | 0.623 (inactive) | 0.342 (inactive) | -0.276 | -0.727 (inactive) | 0.527 (inactive) | 0.619
4 | CC(=O)OC[C@H]1O[C@H](C#CCCCc2ccccc2)C=C[C@@H]1OC(C)=O | -0.802 (inactive) | -0.0536 | 3.35 (inactive) | 0.23 (inactive) | -0.213 (inactive) | 0.148 (inactive) | -0.0744 | -1.19 (inactive) | 0.903 (inactive) | 0.839
5 | COC(=O)[C@H](C)NC(=O)CCC1CC(OC(=O)NCCc2ccc(F)cc2)CC2(CCCC(COC(=O)NCC(c3ccccc3)c3ccccc3)O2)O1 (stereo not given in full) | 0.523 (inactive) | -0.194 | 8.81 (active) | 2.61 (inactive) | -0.286 (inactive) | 0.492 (inactive) | 0.71 | 0.238 (inactive) | 0.0541 (inactive) | 0.185
6 | O=C1[C@H]2[C@H]3[C@H](O)[C@H](O)CC(=NO[C@@H]4O[C@H](CO)[C@@H](O)[C@H](O)[C@H]4O)[C@@H]3CC[C@H]2C(=O)N1Cc1ccccc1 | 0.755 (inactive) | -0.115 | 1.3 (inactive) | 0.893 (inactive) | 0.742 (inactive) | 0.475 (inactive) | 0.62 | 0.0811 (inactive) | 1.14 (inactive) | -0.0503
7 | C=C(/C(=C/C[C@H](OC(=O)c1ccncc1)c1ccc(OCCO)cc1)c1cnc2ccccc2c1)C(C)C | -0.592 (inactive) | 0.188 | 18.5 (active) | 3.04 (inactive) | 1.11 (inactive) | 0.724 (inactive) | -0.288 | -0.513 (inactive) | -0.346 (inactive) | -0.699
8 | c1ccc(C2NCCc3c2[nH]c2ccccc32)cc1 (stereo not given) | -1.78 (inactive) | 0.155 | 1.07 (inactive) | 0.709 (inactive) | 0.806 (inactive) | -0.0204 (inactive) | -0.513 | 0.943 (inactive) | -0.561 (inactive) | 1.23
9 | CCCCCN1CC=CC23O[C@@H]4C=CCOC(=O)[C@@H]4[C@H]2C(=O)N(CCCCCCO)[C@@H]3C1=O (stereo not given in full) | 0.191 (inactive) | -0.103 | 2.04 (inactive) | -0.0969 (inactive) | 0.748 (inactive) | 0.187 (inactive) | 0.0374 | 1.24 (inactive) | -0.482 (inactive) | 1.73
10 | CCOC(=O)[C@H](Cc1ccccc1)NC(=O)CCC1CC(OC(=O)NCc2ccc3c(c2)OCO3)CC2(CCCC(COC(=O)NCc3ccccc3)O2)O1 (stereo not given in full) | 0.0722 (inactive) | -0.101 | 0.0765 (inactive) | 0.979 (inactive) | -1.37 (inactive) | 0.565 (inactive) | -0.0074 | -0.988 (inactive) | 0.852 (inactive) | 0.562
11 | COCCOC(=O)N1C(=O)[C@@]2(c3cc(C#CCNC(N)=O)ccc31)[C@H](c1ccc(O)cc1)N1[C@H](c3ccccc3)[C@H](c3ccccc3)OC(=O)[C@H]1[C@@H]2C(=O)N1CCCCCCC1 | 0.455 (inactive) | -0.0779 | 1.04 (inactive) | 0.656 (inactive) | -0.0303 (inactive) | 0.411 (inactive) | 0.0352 | 1.49 (inactive) | -1.04 (inactive) | 1.48
12 | COC(=O)[C@@H]1CC[C@H](C)[C@@H](c2ccc(C)cc2)N1C(=O)c1ccc(C=NOC[C@@H](O)COCc2ccco2)cc1 | 1.06 (inactive) | -0.255 | 5.79 (inactive) | 0.944 (inactive) | -0.0224 (inactive) | 1.05 (inactive) | -1.05 | -0.0479 (inactive) | -0.0106 (inactive) | 0.254
13 | CC(C)OC(=O)C=C1C[C@@H](c2ccc(C#N)cc2)O[C@@H](c2ccc(C#N)cc2)O1 | 0.197 (inactive) | 0.474 | 8.57 (active) | 0.848 (inactive) | 0.78 (inactive) | 0.439 (inactive) | -0.342 | -0.669 (inactive) | -1.02 (inactive) | -0.607

Reference: PubChem BioAssay
